Most compounds without a hit are left out; they make up all but 2.8% or so of the library.
Peg3 promoter: inhibitors of Peg3 promoter. HeLa PEG-Prom luciferase reporter, luminescence, overnight. inhibition, % at 20 µM. hit rate 1.7% among 360,000. AID 588405;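 active = inhibition of at least 50% at 20 µM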
TRPM1 prom inh: MITF TRPM1 promoter inhibition in SK-MEL-5 cells; hit rate 0.83% among 330,000; inhibition, % at 12.5 µM; SK-MEL-5 TRPM1 promoter luciferase, 24 h;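 active = mean inhibition across replicates of 60% or more, whatever share of single replicates reaches that level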
PAX8 reporter: lowers PAX8-driven luciferase in RMG-I cells; AID 652154; inhibition, % at 12.6 µM; hit rate 1.2% among 360,000; RMG-I TPO-luciferase reporter, SteadyGlo, 24 h;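 active = mean replicate inhibition at least 60% with every replicate also reaching 60%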;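 also: luciferase light reporting Pax8 driven TPO promoter activity; plate controls were median of neutral control wells for no effect and mitoxantrone controls for full effect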
LMP1 NFkB inh: reduces LMP1-driven NF-kappaB luciferase signal | LMP1-induced NF-kappaB luciferase reporter cells, luminescence | inhibition, % at 12.5 µM | hit rate 0.69% among 350,000 | AID 504558; in the data active = inhibition above about 41%;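 also: 0% = neutral control wells and 100% = reference inhibitor control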
Shn3 inh set2: Schnurri-3 reporter inhibition in Clone20 osteoblasts; inhibition, % at 12.5 µM; Clone20 osteoblast Shn3 3'UTR firefly luciferase, 24 h; hit rate 0.52% among 360,000;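 active = mean inhibition of at least 75% with every replicate also reaching 75%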;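 also: 0% = median of neutral control wells and 100% = pilot-screen positive control compound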
HIF-2a inh: blocks HIF-2a reporter activity; hit rate 0.72% among 360,000; 786-0 RCC cells HIF-2a reporter, luciferase luminescence, overnight; inhibition, % at 18.8 µM;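 active = inhibition of the luminescence signal of 40% or more relative to plate controls, in a single-dose primary screen at 18.75 µM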
An asterisk follows results filed as active; · = no result shown.

SMILES | Peg3 promoter | TRPM1 prom inh | PAX8 reporter | LMP1 NFkB inh | Shn3 inh set2 | HIF-2a inh
Nc1sc(-c2ccccc2)cc1-c1n[nH]c(=S)n1C1CCCCC1 | 45 | 10 | 13 | 12 | 4 | 20
CCN(CC)CCCNc1nc2ccccc2c2[nH]c3ccc(OC)cc3c12 | 99* | 102* | 99* | -32 | 92* | 35
Cc1sc2ncnc(N3CCN(S(=O)(=O)c4ccccc4)CC3)c2c1C | 31 | 2 | · | 6 | 94* | 30
C[n+]1ccc(/C=N/Nc2nc(Cl)c(C#N)c(Cl)c2Cl)cc1 | 8 | 5 | 63* | -11 | -2 | 12
O=C(CN(c1ccc(Cl)cc1)S(=O)(=O)c1ccc(Cl)c([N+](=O)[O-])c1)NCCc1ccc(F)cc1 | 95* | 70* | 11 | -13 | 15 | 28
C[C@H]1CCCCO[C@@H](CN(C)C(=O)Cc2ccccc2)[C@@H](C)CN([C@@H](C)CO)C(=O)c2cc(NS(=O)(=O)c3ccc(Cl)cc3)ccc2O1 | · | · | 55 | · | · | ·
CN(C)C(=O)C[C@@H]1C[C@@H]2c3cc(NS(=O)(=O)c4ccc(F)cc4)ccc3O[C@@H]2[C@@H](CO)O1 | · | · | -2 | · | · | ·
CCOc1ccc(C(=O)Cc2ccccc2)cc1 | -305 | -66 | -175 | 7 | -28 | -238
CN(C)CCCNc1nc2cc(-c3cccc(C(F)(F)F)c3)sc2c(=O)n1C | 96* | · | 3 | · | -10 | -50
CCOC(=O)c1ccc(NC(=O)COc2ccc(CNCCO)cc2OCC)cc1 | -7 | -5 | 18 | -7 | 2 | -2
Cc1ccc(S(=O)(=O)CCC(=O)Nc2cc(C)on2)cc1 | 2 | · | 6 | -1 | 8 | -2
O=C(C[C@@H]1C/C=C/CC[C@@H](Cc2ccc(F)cc2)C(=O)OC[C@H](Cc2ccccc2)NC1=O)N[C@H](CO)Cc1ccccc1 | 55* | 2 | 14 | -2 | 38 | 3
CCOc1ccc(C(C(=O)NC2CCCC2)N(C(=O)c2snc(C(N)=O)c2N)c2cccc(O)c2)cc1 (stereo not given) | 53* | 0 | 55 | 0 | 6 | 1
CCN1CCN(c2cc(C)c3cc(NC(=S)N4CCN(c5ccc(F)cc5)CC4)ccc3n2)CC1 | 88* | 85* | 0 | -9 | 6 | 16
Cc1ccc(C)c(C(=O)CSc2nnnn2C(C)C)c1 | -78 | -28 | · | 5 | 1 | -121
OC1c2cc(Br)ccc2N=C2CCCCCN21 (stereo not given) | -50 | · | 70* | · | -27 | -145
NC(=S)NN=C1c2ccccc2-c2cc(Br)ccc21 | 16 | 19 | 2 | -32 | -7 | 8
CC(O)(c1ccncc1)c1nc(-c2cccc(C(F)(F)F)c2)cs1 (stereo not given) | 18 | · | -3 | · | 85* | 10
COc1cc(OC)c(N(C)S(=O)(=O)c2cccc(C(=O)Nc3nccs3)c2)cc1Cl | 51* | 1 | 15 | -10 | 31 | 22
OC1c2cc(Br)ccc2N=C2CCCN21 (stereo not given) | 26 | 2 | 36 | -15 | -12 | 31
COc1cc(OC)c2c(-c3ccccc3)cc(=O)oc2c1C(CCN1CCCC(C)C1)c1ccc(N(C)C)cc1 (stereo not given) | 78* | 13 | 21 | -1 | 1 | 25
Cc1ccc(S(=O)(=O)Nc2ccc3c(c2)C(=O)N([C@H](C)CO)C[C@H](C)[C@H](CN(C)S(=O)(=O)c2ccc(Cl)cc2)OCCCC[C@@H](C)O3)cc1 | · | · | -2 | · | · | ·
C[C@@H]1CN([C@@H](C)CO)C(=O)Cc2cc(NS(=O)(=O)c3cn(C)cn3)ccc2O[C@H]1CN(C)S(=O)(=O)c1ccc(Cl)cc1 | · | · | 8 | · | · | ·
C/C(=N\Nc1nc2ccccc2s1)c1ccc(Br)s1 | -86 | 8 | 27 | -13 | 29 | -127
CCCN1CCC(NCc2cn(C)nc2-c2ccc(Oc3ccccc3)cc2)CC1 | 17 | 86* | 8 | -39 | -7 | 6
SMILES | Peg3 promoter | TRPM1 prom inh | PAX8 reporter | LMP1 NFkB inh | Shn3 inh set2 | HIF-2a inh
COc1ccc2[nH]c3c(=O)n(CCCCC(=O)NCCN4CCCC4)c(=S)[nH]c3c2c1 | 10 | -1 | · | -6 | -24 | 5
Cc1ccc(C)c2sc(N3CCN(C(=O)c4ccc([N+](=O)[O-])o4)CC3)nc12 | 19 | 48 | 14 | -89 | 46 | 31
CC(C)NC(=O)Nc1ccc2c(c1)CC(=O)N([C@H](C)CO)C[C@H](C)[C@H](CN(C)S(=O)(=O)c1cccs1)O2 | · | · | -28 | · | · | ·
CN1CCN(C(=O)C[C@H]2C[C@H]3c4cc(NC(=O)Cc5ccncc5)ccc4O[C@H]3[C@H](CO)O2)CC1 | · | · | -3 | · | · | ·
CCN1CCN(Cc2ccc(NC(=O)c3ccc(C)c(NC(=O)c4csc(-c5ccncc5)n4)c3)cc2C(F)(F)F)CC1 | -9 | 49 | 25 | 18 | -1 | 22
CCOC(=O)c1c(C)n(C)c2ccc(OC)c(NC(=O)CN3CCSCC3)c12 | 77* | 3 | 12 | -1 | 19 | -7
CCOC(=O)c1c(NC(C)=O)sc2c1CCC(C=O)=C2Sc1ccccc1 | 99* | 11 | · | -2 | 11 | 27
O=C(C[C@@H]1CC[C@@H]2[C@H](COC[C@H](O)CN2C(=O)c2cnccn2)O1)NCc1ccc(F)cc1 | · | · | -3 | · | · | ·
CC(=O)N(C)C[C@H]1Oc2ncc(-c3ccc(C(=O)N(C)C)cc3)cc2C(=O)N([C@H](C)CO)C[C@H]1C | · | · | -2 | · | · | ·
CN(/N=C\c1ccc(O)c(O)c1)c1nc(-c2ccccc2)cc(-c2ccccc2)n1 | 10 | 12 | 19 | -18 | 92* | -3
CN(C)CCCN(C(=O)CCOc1ccccc1)c1nc2ccc(F)cc2s1 | 72* | 9 | 86* | 24 | -16 | 6
O=C(NC(=S)Nc1ncccn1)c1ccccc1Cl | -161 | -20 | 70* | -6 | -62 | -162
COC(=O)CCCn1c(C)cc(C(=O)CCl)c1C | 51* | 14 | 11 | -4 | 7 | 21
CC[C@H]1OC(=O)[C@H](C)[C@@H](O[C@H]2C[C@@](C)(OC)[C@@H](O)[C@H](C)O2)[C@H](C)[C@@H](O[C@@H]2O[C@H](C)C[C@H](N(C)C)[C@H]2O)[C@](C)(O)C[C@@H](C)C(=NOCOCCOC)[C@H](C)[C@@H](O)[C@]1(C)O | 4 | 6 | 18 | 54* | 4 | 8

From PubChem
